Values joined by “and” are separate entries in the source; they are usually repeats but may differ in a detail not shown here. Identical values can stand only once. Results filed as inconclusive are left out. Active and inactive are the calls of the source. Calls come from the whole dose curve; as a rule, active = well fitted curve in the direction sought with a large enough effect in the repeat runs; inconclusive = weak or mixed curves; inactive = no such curve, though single readings can be large; an effect the other way counts as inactive or inconclusive.
Columns and labels:
[1] = A CellTox Green Cytotoxicity Assay to monitor cytotoxicity in HEK293 cells - 40 hour (AID 1224871); note: nearly all actives have a fitted effect of over 45% in size
Summary of the method: (§1)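 HEK293 cells premixed with CellTox Green dye were seeded at 600 cells/well and left 5 h at 37 C/5% CO2 before pin transfer of 23 nL compound in DMSO. Fluorescence from dye bound to dead-cell DNA was read during 40 h treatment.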

[2] = qHTS RealTime-Glo MT Cell Viability Assay in HEK293 cells - 16 hour (AID 1224872); note: top concentration of the series differs between compounds; nearly all actives have a fitted effect of over 50% in size
Summary of the method: (§2)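 Reads taken at 0, 8, 16, 24, 32 and 40 h from the same wells. HEK293 cells (600/well) carried RealTime-Glo reagents from seeding, with compound added after a 5 h settle at 37 C.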

[3] = qHTS RealTime-Glo MT Cell Viability Assay in HepG2 cells - 8 hour (AID 1224873); note: nearly all actives have a fitted effect of over 55% in size
Summary of the method: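 HepG2 cells mixed with RealTime-Glo MT reagents (NanoLuc plus cell-permeant prosubstrate) were seeded at 600 cells/well, incubated 5 h at 37 C/5% CO2, then pinned with compounds in DMSO; nonlytic luminescence tracked viability during 40 h treatment.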

[4] = qHTS RealTime-Glo MT Cell Viability Assay in HEK293 cells - 40 hour (AID 1224874); details: RealTime-Glo luminescence; max response: hits give low values; note: nearly all actives have a fitted effect of over 50% in size
Summary of the method: (§3)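 HEK293 cells mixed with RealTime-Glo reagents (NanoLuc plus cell-permeant prosubstrate) at 600 cells/well, preincubated 5 h at 37 C/5% CO2, then given 23 nL compound in DMSO. Nonlytic luminescence from viable cells was read at 0, 8, 16, 24, 32 and 40 h.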

[5] = A CellTox Green Cytotoxicity Assay to monitor cytotoxicity in HEK293 cells - 24 hour (AID 1224875); note: series mostly up to about 77 µM; nearly all actives have a fitted effect of over 45% in size
Summary of the method: as §1

[6] = A CellTox Green Cytotoxicity Assay to monitor cytotoxicity in HepG2 cells - 16 hour (AID 1224876); note: nearly all actives have a fitted effect of over 45% in size
Summary of the method: (§4)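 HepG2 cells were seeded together with the CellTox Green dye at 600 cells/well, left 5 h at 37 C/5% CO2, then given compounds in DMSO. Fluorescence from dye bound to dead-cell DNA was read repeatedly over 40 h of treatment at 37 C.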

[7] = qHTS RealTime-Glo MT Cell Viability Assay in HepG2 cells - 32 hour (AID 1224877); note: nearly all actives have a fitted effect of over 55% in size
Summary of the method: (§5)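 HepG2 suspension premixed with RealTime-Glo reagents is plated at 600 cells per well and left 5 h at 37 C/5% CO2. Compounds in DMSO then go in, and bioluminescence reflecting viable cell number is recorded over 40 h.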

[8] = A CellTox Green Cytotoxicity Assay to monitor cytotoxicity in HepG2 cells - 24 hour (AID 1224878); note: nearly all actives have a fitted effect of over 45% in size
Summary of the method: as §4

[9] = A CellTox Green Cytotoxicity Assay to monitor cytotoxicity in HepG2 cells - 40 hour (AID 1224879); note: nearly all actives have a fitted effect of over 40% in size
Summary of the method: as §4

[10] = qHTS RealTime-Glo MT Cell Viability Assay in HEK293 cells - 0 hour (AID 1224880)
Summary of the method: as §3

[11] = A CellTox Green Cytotoxicity Assay to monitor cytotoxicity in HEK293 cells - 32 hour (AID 1224881); note: nearly all actives have a fitted effect of over 40% in size
Summary of the method: as §1

[12] = A CellTox Green Cytotoxicity Assay to monitor cytotoxicity in HepG2 cells - 0 hour (AID 1224882); note: nearly all actives have a fitted effect of over 35% in size
Summary of the method: as §4

[13] = A CellTox Green Cytotoxicity Assay to monitor cytotoxicity in HepG2 cells - 32 hour (AID 1224883); note: nearly all actives have a fitted effect of over 50% in size
Summary of the method: as §4

[14] = A CellTox Green Cytotoxicity Assay to monitor cytotoxicity in HEK293 cells - 8 hour (AID 1224884); note: nearly all actives have a fitted effect of over 35% in size
Summary of the method: as §1

[15] = qHTS RealTime-Glo MT Cell Viability Assay in HepG2 cells - 16 hour (AID 1224885); note: nearly all actives have a fitted effect of over 50% in size
Summary of the method: as §5

[16] = qHTS RealTime-Glo MT Cell Viability Assay in HEK293 cells - 24 hour (AID 1224886)
Summary of the method: as §2

[17] = qHTS RealTime-Glo MT Cell Viability Assay in HEK293 cells - 8 hour (AID 1224887)
Summary of the method: as §3

[18] = A CellTox Green Cytotoxicity Assay to monitor cytotoxicity in HEK293 cells - 16 hour (AID 1224888); note: nearly all actives have a fitted effect of over 35% in size
Summary of the method: as §1

[19] = qHTS RealTime-Glo MT Cell Viability Assay in HepG2 cells - 0 hour (AID 1224889); note: nearly all actives have a fitted effect of over 50% in size
Summary of the method: as §5

[20] = A CellTox Green Cytotoxicity Assay to monitor cytotoxicity in HepG2 cells - 8 hour (AID 1224890); note: nearly all actives have a fitted effect of over 45% in size
Summary of the method: as §4
% is set by controls: 0 for no effect and ±100 for the full control effect.

COC1=CC(=O)O[C@@H](/C=C/c2ccccc2)C1
inactive: Potency [1] | Potency [2] | outcome [3] | max response [4] -17.5% | Potency [5] | Potency [6] | Potency [7] | Potency [8] | Potency [9] | outcome [10] | Potency [11] | outcome [12] | Potency [13] | Potency [14] | Potency [15] | Potency [16] | Potency [17] | Potency [18] | outcome [19] | Potency [20]

C/C(=N\NC(=O)Nc1cc(F)cc(F)c1)c1ncccc1C(=O)O
inactive: Potency [1] | Potency [2] | outcome [3] | max response [4] -7.58% and 0.112% | Potency [5] | Potency [6] | Potency [7] | Potency [8] | Potency [9] | outcome [10] | Potency [11] | outcome [12] | Potency [13] | Potency [14] | Potency [15] | Potency [16] | Potency [17] | Potency [18] | outcome [19] | Potency [20]

O=C(Cl)OCc1ccccc1
inactive: Potency [1] | Potency [2] | outcome [3] | max response [4] 10.6% | Potency [5] | Potency [6] | Potency [7] | Potency [8] | Potency [9] | outcome [10] | Potency [11] | outcome [12] | Potency [13] | Potency [14] | Potency [15] | Potency [16] | Potency [17] | Potency [18] | outcome [19]

CCOC(=O)CC(SP(=S)(OC)OC)C(=O)OCC (stereo not given)
inactive: Potency [1] | Potency [2] | outcome [3] | max response [4] 11.4% | Potency [5] | Potency [6] | Potency [7] | Potency [8] | Potency [9] | outcome [10] | Potency [11] | outcome [12] | Potency [13] | Potency [14] | Potency [15] | Potency [16] | Potency [17] | Potency [18] | outcome [19] | Potency [20]

BrCc1ccc(Br)cc1
inactive: Potency [1] | Potency [2] | outcome [3] | max response [4] 4.4% | Potency [5] | Potency [6] | Potency [7] | Potency [8] | Potency [9] | outcome [10] | Potency [11] | outcome [12] | Potency [13] | Potency [14] | Potency [15] | Potency [16] | Potency [17] | Potency [18] | outcome [19] | Potency [20]

C#CC(C)(C)O
inactive: Potency [1] | Potency [2] | outcome [3] | max response [4] 6.71% | Potency [5] | Potency [6] | Potency [7] | Potency [8] | Potency [9] | outcome [10] | Potency [11] | outcome [12] | Potency [13] | Potency [14] | Potency [15] | Potency [16] | Potency [17] | Potency [18] | outcome [19] | Potency [20]

C=C(Cl)CCl
inactive: Potency [1] | Potency [2] | outcome [3] | max response [4] -1.15% | Potency [5] | Potency [6] | Potency [7] | Potency [8] | Potency [9] | outcome [10] | Potency [11] | outcome [12] | Potency [13] | Potency [14] | Potency [15] | Potency [16] | Potency [17] | Potency [18] | outcome [19] | Potency [20]

CNC(=O)Oc1cc(C)c(N(C)C)c(C)c1
inactive: Potency [1] | Potency [2] | outcome [3] | max response [4] -10.9% | Potency [5] | Potency [6] | Potency [7] | Potency [8] | Potency [9] | outcome [10] | Potency [11] | outcome [12] | Potency [13] | Potency [15] | Potency [16] | Potency [17] | Potency [18] | outcome [19] | Potency [20]

C#CCOC(=O)/C=C(C)/C=C/CC(C)CCCC(C)C (stereo not given)
inactive: Potency [1] | Potency [2] | outcome [3] | max response [4] 17.6% | Potency [5] | Potency [6] | Potency [7] | Potency [8] | Potency [9] | outcome [10] | Potency [11] | outcome [12] | Potency [13] | Potency [14] | Potency [15] | Potency [16] | Potency [17] | outcome [19] | Potency [20]

ClCOCCl
inactive: Potency [1] | Potency [2] | outcome [3] | max response [4] 12.2% | Potency [5] | Potency [6] | Potency [7] | Potency [8] | Potency [9] | outcome [10] | Potency [11] | outcome [12] | Potency [13] | Potency [14] | Potency [15] | Potency [16] | Potency [17] | outcome [19] | Potency [20]

COC(=O)[C@@H](N)CCCN/C(N)=N/[N+](=O)[O-]
inactive: Potency [1] | Potency [2] | outcome [3] | max response [4] 6.22% | Potency [5] | Potency [6] | Potency [7] | Potency [8] | Potency [9] | outcome [10] | Potency [11] | outcome [12] | Potency [13] | Potency [14] | Potency [15] | Potency [16] | Potency [17] | Potency [18] | outcome [19] | Potency [20]

BrCCc1ccccc1
inactive: Potency [1] | Potency [2] | outcome [3] | max response [4] -1.95% | Potency [5] | Potency [6] | Potency [7] | Potency [8] | Potency [9] | outcome [10] | Potency [11] | outcome [12] | Potency [13] | Potency [14] | Potency [16] | Potency [17] | outcome [19] | Potency [20]

CCN(CC)CCOC(=O)C(O)(c1ccccc1)c1ccccc1
inactive: Potency [1] | Potency [2] | outcome [3] | max response [4] -0.657% | Potency [5] | Potency [6] | Potency [7] | Potency [8] | Potency [9] | outcome [10] | Potency [11] | outcome [12] | Potency [13] | Potency [14] | Potency [16] | Potency [17] | outcome [19] | Potency [20]

C[C@@H](N)[C@@H](O)c1ccccc1
inactive: Potency [1] | Potency [2] | outcome [3] | max response [4] 1.05% | Potency [5] | Potency [6] | Potency [7] | Potency [8] | Potency [9] | outcome [10] | Potency [11] | outcome [12] | Potency [13] | Potency [15] | Potency [16] | Potency [17] | Potency [18] | outcome [19] | Potency [20]

CCC(C)C(C)(COC(N)=O)COC(N)=O (stereo not given)
inactive: Potency [1] | Potency [2] | outcome [3] | max response [4] 3.68% | Potency [5] | Potency [6] | Potency [7] | Potency [8] | Potency [9] | outcome [10] | Potency [11] | outcome [12] | Potency [13] | Potency [14] | Potency [16] | Potency [17] | Potency [18] | outcome [19] | Potency [20]

Source: PubChem BioAssay (Tox21)
